Holding throughout (assay): NCI-60 one-dose screen, 48 h (100 = growth as untreated, 0 = no growth, -100 = all killed)
What all share (conditions): 10 µM unless noted

Assay [1] has as its system NCI-H23 lung.
In assay [2] the test system is NCI-H226 lung.
The subject of assay [3] is NCI-H322M lung.
For assay [4], the system named is HOP-62 NSCLC.
Assay [5] concerns NCI-H460 lung.
Assay [6] relates to HOP-92 NSCLC.
Assay [7] relates to NCI-H522 lung.
Assay [8] deals with A549/ATCC NSCLC.
The test system of assay [9] is 786-0 renal.
Assay [10] relates to DU-145 prostate.
Assay [11] deals with K-562 leukemia.
Assay [12] concerns MALME-3M melanoma.
The subject of assay [13] is MDA-MB-231 breast.
Assay [14] concerns RXF 393 renal.
The subject of assay [15] is SF-268 CNS.
The subject of assay [16] is SF-295 CNS.
Assay [17] concerns SF-539 CNS.
Assay [18] concerns UACC-257 melanoma.
The test system of assay [19] is M14 melanoma.

About 83,000 compounds went through this panel and 20% of them were active in at least one assay; those are over-represented in the sample as a whole.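 Single-dose data. Exposure time 48 hours. Values below 10 considered active.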 Values without a mark were called inactive. Activity calls are given as the source filed them.

Regarding `CCN(CC)CCOC(=O)Nc1ccccc1Cl`, the growth in assay [1] was 105%; in assay [2] it was 88.1%; in [3] it was 92.7%; in assay [4], 102%; in assay [5] it was 104%; in assay [6] it was 82%. Besides, the growth in assay [7] is 68.9%; in [8], 98.7%; in assay [9], 92.1%; in assay [10], 107%; in assay [11], 94.8%; in [12], 95.7%. The growth in assay [13] is 115%; in [14], 117%; in assay [15], 102%; in assay [16] it was 104%; in assay [17] it was 102%; in assay [18], 105%. Further, the growth in [19] was 86.1%.
As to `Cc1ccc(S(=O)(=O)Nc2sccc2-c2nc(-c3ccccc3)no2)cc1`, the growth was 87.5% in [1]; 87.9% in [2]; 82.1% in assay [3]; 77.8% in [4]; 92.3% in [5]; 88.8% in assay [6]. For the same compound, the growth in [7] is 81.2%; in [8], 90.3%; in assay [9], 94.5%; in assay [10], 105%; in assay [11] it was 103%; in assay [12], 94.4%. Also, the growth is 101% in [13]; 96.1% in assay [14]; 92.4% in assay [15]; 99.3% in assay [16]; 95% in [17]; 89.3% in [18]. In addition, in [19], the growth was 87.1%.
For `COc1ccc(N=c2nc3sc4cc(Cl)ccc4n3c(N)c2C#N)cc1`, the growth in assay [1] is 66.5%; in assay [2] it was 24.4%; in [3], 93.4%; in [4], 102%; in [5], 102%; in assay [6] it was 88.4%. Besides, the growth was 88.6% in assay [7]; 62.4% in assay [8]; 22.1% in [9]; 105% in assay [10]; 98.9% in [11]; 77.4% in assay [12]. For the same compound, the growth was 76.4% in [13]; 52% in assay [14]; 60.1% in assay [15]; -3.63% (active) in [16]; 103% in [17]; 61.6% in assay [18]. The growth in [19] is 70.6%.
Take `C=C(CNCCc1ccc(O)cc1)[C@@H]1CC[C@]2(COC3CCCCO3)CC[C@]3(C)[C@H](CC[C@@H]4[C@@]5(C)CCC(NCCO)C(C)(C)[C@@H]5CC[C@]43C)[C@@H]12` (some centres not stated): the growth in assay [1] is -81% (active); in assay [2], -54.2% (active); in assay [3], -96.5% (active); in assay [4], -89.2% (active); in [5] it was -79.9% (active); in assay [6], -80.8% (active). Also, the growth in assay [7] was -77.3% (active); in assay [8], -88.6% (active); in assay [9], -90.2% (active); in [10], -91.9% (active); in assay [11], -66.1% (active); in assay [12], -86.4% (active). For the same compound, the growth in assay [13] was -94.3% (active); in assay [14] it was -88.9% (active); in assay [15] it was -87.9% (active); in assay [16], -82.4% (active); in assay [17] it was -91.9% (active); in assay [18], -85.6% (active). In assay [19], the growth is -86.8% (active).
For the compound `NC(N)=N/N=C(/c1ccccc1)c1ccccc1F`, the growth in assay [1] is 34.4%; in assay [2], 14.4%; in [3], 62%; in assay [4] it was 17.5%; in assay [5], 13.2%; in [6], 57.8%. Further, the growth was 4.97% (active) in assay [7]; 28.4% in assay [8]; -26.2% (active) in assay [9]; 15% in [10]; 4% (active) in assay [11]; 35.7% in [12]. Besides, the growth in [13] is 22.1%; in assay [14], 43%; in assay [15] it was 51.8%; in [16] it was 11.8%; in assay [17], 2.84% (active); in assay [18] it was 68.1%. Besides, the growth in assay [19] is -45.4% (active).
In the case of `COc1ccc(-c2cc(-c3cc(OC)ccc3OC)[nH]c(=O)c2C#N)cc1`, the growth was 64.3% in [1]; 69.5% in assay [2]; 91.7% in [3]; 48.1% in [4]; 32.4% in assay [5]; 55.3% in [6]. Besides, the growth is 16.7% in assay [7]; 46.3% in assay [8]; 63.5% in assay [9]; 74.2% in assay [10]; 25.4% in assay [11]; 52.4% in assay [12]. Besides, the growth is 55.4% in [13]; 71.1% in assay [14]; 60.3% in assay [15]; 31% in assay [16]; 50.3% in assay [17]; 59.3% in [18]. Besides, in assay [19], the growth was 29.1%.
As to `CN1CCN(c2ccc(Nc3ncc(Cl)c(NC[C@@H]4CCCO4)n3)cc2)CC1`, the growth was 15.8% in assay [1]; 8.99% (active) in [2]; 35.9% in [3]; 7.27% (active) in assay [4]; 13.2% in assay [5]; 3.21% (active) in assay [6]. The growth is 25.6% in assay [7]; 22.8% in assay [8]; 26% in [9]; 23% in assay [10]; 27.2% in assay [11]; 27.4% in [12]. For the same compound, the growth in assay [13] was 17.8%; in [14], -31.7% (active); in [15], 24.6%; in assay [16], 31.3%; in assay [17] it was -6.55% (active); in assay [18], 44.7%. The growth in assay [19] is 21.7%.
Consider `CNC(=O)c1cc(Oc2ccc3nc(Nc4cc(Cl)cc(Cl)c4)ccc3c2)ccn1`, for which the growth is 70.6% in assay [1]; 81.9% in [2]; 82.9% in assay [3]; 72.1% in assay [4]; 66.9% in assay [5]; 67.6% in assay [6]. The growth in assay [7] was 29.6%; in [8], 49.3%; in assay [9], 82.6%; in assay [10], 78%; in assay [11], 19.1%; in assay [12] it was 64.7%. Besides, the growth in [13] is 34.6%; in [14], 92.4%; in [15], 59.8%; in assay [16], 47.1%; in assay [17] it was 75.3%; in assay [18], 53.2%. In addition, the growth in [19] is 38.5%.

The values above are taken from PubChem BioAssay (NCI).
